From the supplement of paper PMC8007513
Counter-ions that a name gives are not always drawn. ± gives the standard error. In all, about 1,300 compounds went through this assay and about 130 (10%) showed an effect of 50% or more. Many of the other results were omitted from the sample, so strong results are more common in it than they were.

System: Trichoderma virens ATCC 9645
Experiment: growth yield (OD600) with compound + IPBC relative to untreated control; higher = less growth inhibition
Details: compound concentration: 100 uM, IPBC concentration: 200 ng/ml
In short: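 A biocide at 200 ng ml^−1 was co-applied to some wells, and library compounds were present in all test wells at 100 μM final. The wells held 100 μl of Trichoderma virens ATCC 9645 spores at 15,000 spores ml^−1 in potato dextrose broth, grown at 30 °C in 96-well plates, with OD600 read at 40 h and 72 h. Results are relative growth against the control without either agent, averaged across duplicate screens.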

Compound	growth yield (40 h) [%]	growth yield (72 h) [%]
Cc1c(NC(C)C)c(=O)n(-c2ccccc2)n1C [Isopyrin hydrochloride] + CCCCNC(=O)OCC#CI [3-iodo-2-propynyl butylcarbamate (IPBC)]	87 ± 2.5	91.24 ± 0.63
CCCCC1=NC2(CCCC2)C(=O)N1Cc1ccc(-c2ccccc2-c2nnn[nH]2)cc1 [Irbesartan] + CCCCNC(=O)OCC#CI [3-iodo-2-propynyl butylcarbamate (IPBC)]	96.6 ± 6.7	95.8 ± 3.5
NCc1ccccc1CC(=O)N[C@@H]1C(=O)N2C(C(=O)O)=C(CSc3nnnn3CC(=O)O)CS[C@H]12 [Ceforanide] + CCCCNC(=O)OCC#CI [3-iodo-2-propynyl butylcarbamate (IPBC)]	92.3 ± 5.6	97.1 ± 2.1
COC(=O)C1=C(C)NC(C)=C(C(=O)OC)C1c1ccccc1[N+](=O)[O-] [Nifedipine] + CCCCNC(=O)OCC#CI [3-iodo-2-propynyl butylcarbamate (IPBC)]	42.41 ± 0.16	55.48 ± 0.52
CC(NC(C)(C)C)C(=O)c1cccc(Cl)c1 (stereo not drawn) [Bupropion hydrochloride] + CCCCNC(=O)OCC#CI [3-iodo-2-propynyl butylcarbamate (IPBC)]	92.1 ± 5.4	98.5 ± 3
COCCOC(=O)C1=C(C)NC(C)=C(C(=O)OC(C)C)C1c1cccc([N+](=O)[O-])c1 (stereo not drawn) [Nimodipine] + CCCCNC(=O)OCC#CI [3-iodo-2-propynyl butylcarbamate (IPBC)]	79.7 ± 7.9	87.3 ± 1.3
NS(=O)(=O)c1cc2c(cc1Cl)N=C(CSCc1ccccc1)NS2(=O)=O [Benzthiazide] + CCCCNC(=O)OCC#CI [3-iodo-2-propynyl butylcarbamate (IPBC)]	89.9 ± 0.32	94.8 ± 1.3
O=C(NCCN1CCOCC1)c1ccc(Cl)cc1 [Moclobemide] + CCCCNC(=O)OCC#CI [3-iodo-2-propynyl butylcarbamate (IPBC)]	81.6 ± 4.8	89.7 ± 2
CCC1(c2ccc(N)cc2)CCC(=O)NC1=O (stereo not drawn) [Glutethimide, para-amino] + CCCCNC(=O)OCC#CI [3-iodo-2-propynyl butylcarbamate (IPBC)]	111 ± 4.1	112 ± 4.5
Clc1ccc(COC(Cn2ccnc2)c2ccc(Cl)cc2Cl)cc1 (stereo not drawn) [Econazole nitrate] + CCCCNC(=O)OCC#CI [3-iodo-2-propynyl butylcarbamate (IPBC)]	3.18 ± 0.32	2.73 ± 0.42
CCCCc1ncc(/C=C(\Cc2cccs2)C(=O)O)n1Cc1ccc(C(=O)O)cc1 [Eprosartan mesylate] + CCCCNC(=O)OCC#CI [3-iodo-2-propynyl butylcarbamate (IPBC)]	112 ± 9.7	109 ± 4.1
CC[C@@H](CO)NC(=O)[C@@H]1C=C2c3cccc4[nH]cc(c34)C[C@H]2N(C)C1 [Methylergometrine maleate] + CCCCNC(=O)OCC#CI [3-iodo-2-propynyl butylcarbamate (IPBC)]	79.7 ± 4.8	88 ± 2
COc1cccc(N(C)C(=S)Oc2ccc3c(c2)CCCC3)n1 [Liranaftate] + CCCCNC(=O)OCC#CI [3-iodo-2-propynyl butylcarbamate (IPBC)]	0	0
Cc1c(N)c(=O)n(-c2ccccc2)n1C [Ampyrone] + CCCCNC(=O)OCC#CI [3-iodo-2-propynyl butylcarbamate (IPBC)]	104 ± 3.8	105 ± 1.8
Clc1ccc(C(Cn2ccnc2)OCc2ccsc2Cl)c(Cl)c1 (stereo not drawn) [Tioconazole] + CCCCNC(=O)OCC#CI [3-iodo-2-propynyl butylcarbamate (IPBC)]	3.65 ± 0.16	2.52
CCOC(=O)C1=C(C)NC(C)=C(C(=O)OC)C1c1cccc(Cl)c1Cl (stereo not drawn) [Felodipine] + CCCCNC(=O)OCC#CI [3-iodo-2-propynyl butylcarbamate (IPBC)]	77.5 ± 8.3	92.9 ± 1.9
CCCCc1oc2ccc(NS(C)(=O)=O)cc2c1C(=O)c1ccc(OCCCN(CCCC)CCCC)cc1 [Dronedarone hydrochloride] + CCCCNC(=O)OCC#CI [3-iodo-2-propynyl butylcarbamate (IPBC)]	6.51 ± 0.16	3.25 ± 0.32
O=[N+]([O-])O[C@@H]1CO[C@H]2[C@@H]1OC[C@@H]2O [Isosorbide mononitrate] + CCCCNC(=O)OCC#CI [3-iodo-2-propynyl butylcarbamate (IPBC)]	88.2 ± 4	91.3 ± 4.1
COC(=O)C1=C(C)NC(C)=C(C(=O)OCCN(C)Cc2ccccc2)C1c1cccc([N+](=O)[O-])c1 (stereo not drawn) [Nicardipine hydrochloride] + CCCCNC(=O)OCC#CI [3-iodo-2-propynyl butylcarbamate (IPBC)]	73.1 ± 1.6	94.7 ± 2.2
CC(=O)N(CC(O)CO)c1c(I)c(C(=O)NCC(O)CO)c(I)c(C(=O)NCC(O)CO)c1I (stereo not drawn) [Iohexol] + CCCCNC(=O)OCC#CI [3-iodo-2-propynyl butylcarbamate (IPBC)]	91.2 ± 8.3	93.7 ± 5.6

Compound	growth yield (40 h) [%]	growth yield (72 h) [%]
O=C(OCC(O)CO)c1ccccc1Nc1ccnc2cc(Cl)ccc12 (stereo not drawn) [Glafenine hydrochloride] + CCCCNC(=O)OCC#CI [3-iodo-2-propynyl butylcarbamate (IPBC)]	84.3 ± 2.4	97.3 ± 1.3
CCCCOc1cc(C(=O)OCCN(CC)CC)ccc1N [Benoxinate hydrochloride] + CCCCNC(=O)OCC#CI [3-iodo-2-propynyl butylcarbamate (IPBC)]	84.82 ± 0.64	91.24 ± 0.63
NS(=O)(=O)c1cc2c(cc1Cl)NC(CC1CCCC1)NS2(=O)=O (stereo not drawn) [Cyclopenthiazide] + CCCCNC(=O)OCC#CI [3-iodo-2-propynyl butylcarbamate (IPBC)]	88.8 ± 1.4	98.48 ± 0.32
CCCCCCCN(CC)CCCC(O)c1ccc(NS(C)(=O)=O)cc1 (stereo not drawn) [Ibutilide fumarate] + CCCCNC(=O)OCC#CI [3-iodo-2-propynyl butylcarbamate (IPBC)]	85 ± 1.4	88.1 ± 0.63
CCOC(=O)C1=C(C)NC(C)=C(C(=O)OC)C1c1cccc([N+](=O)[O-])c1 (stereo not drawn) [Nitrendipine] + CCCCNC(=O)OCC#CI [3-iodo-2-propynyl butylcarbamate (IPBC)]	79.58 ± 0.48	85.7 ± 1.1
Clc1ccc(CSC(Cn2ccnc2)c2ccc(Cl)cc2Cl)cc1 (stereo not drawn) [Sulconazole nitrate] + CCCCNC(=O)OCC#CI [3-iodo-2-propynyl butylcarbamate (IPBC)]	3.02 ± 0.16	2.41 ± 0.1
CC1(C)S[C@@H]2[C@H](NC(=O)Cc3ccccc3)C(=O)N2[C@H]1C(=O)O [Benzathine benzylpenicillin] + CCCCNC(=O)OCC#CI [3-iodo-2-propynyl butylcarbamate (IPBC)]	102 ± 12	98 ± 9.9
CCCCc1nc(Cl)c(CO)n1Cc1ccc(-c2ccccc2-c2nnn[nH]2)cc1 [Losartan] + CCCCNC(=O)OCC#CI [3-iodo-2-propynyl butylcarbamate (IPBC)]	98.3 ± 6.2	96.7 ± 5.7
CCCCc1oc2ccccc2c1C(=O)c1cc(I)c(OCCN(CC)CC)c(I)c1 [Amiodarone hydrochloride] + CCCCNC(=O)OCC#CI [3-iodo-2-propynyl butylcarbamate (IPBC)]	2.06 ± 0.16	2.41 ± 0.1
CN(CCOc1ccc(NS(C)(=O)=O)cc1)CCc1ccc(NS(C)(=O)=O)cc1 [Dofetilide] + CCCCNC(=O)OCC#CI [3-iodo-2-propynyl butylcarbamate (IPBC)]	88.79 ± 0.79	90.3 ± 2
NCC(O)c1ccc(O)cc1 (racemic) [(+,-)-Octopamine hydrochloride] + CCCCNC(=O)OCC#CI [3-iodo-2-propynyl butylcarbamate (IPBC)]	97.4 ± 12	95 ± 4.6
C[N+]12CCC(CC1)C(OC(=O)C(O)(c1ccccc1)c1ccccc1)C2 (stereo not drawn) [Clidinium bromide] + CCCCNC(=O)OCC#CI [3-iodo-2-propynyl butylcarbamate (IPBC)]	95.8 ± 11	95.8 ± 6.6
CC(c1cc2ccccc2s1)N(O)C(N)=O (stereo not drawn) [Zileuton] + CCCCNC(=O)OCC#CI [3-iodo-2-propynyl butylcarbamate (IPBC)]	89.1 ± 3.3	90.8 ± 2.1
Clc1ccc(C(Cn2ccnc2)OCc2c(Cl)cccc2Cl)c(Cl)c1 (stereo not drawn) [Isoconazole] + CCCCNC(=O)OCC#CI [3-iodo-2-propynyl butylcarbamate (IPBC)]	4.13 ± 0.64	2.83 ± 0.32
CCCCOc1cc(C(=O)NCCN(CC)CC)c2ccccc2n1 [Dibucaine] + CCCCNC(=O)OCC#CI [3-iodo-2-propynyl butylcarbamate (IPBC)]	85 ± 1.4	94.18 ± 0.21
O=C(O)/C=C/c1ccc(Cn2ccnc2)cc1 [Ozagrel hydrochloride] + CCCCNC(=O)OCC#CI [3-iodo-2-propynyl butylcarbamate (IPBC)]	105 ± 12	103 ± 8.7
CCN(C(C)=O)c1cccc(-c2ccnc3c(C#N)cnn23)c1 [Zaleplon] + CCCCNC(=O)OCC#CI [3-iodo-2-propynyl butylcarbamate (IPBC)]	81.009 ± 1e-14	88.94 ± 0.42
COC(=O)C1=C(C)NC(C)=C(C(=O)OCC(C)C)C1c1ccccc1[N+](=O)[O-] (stereo not drawn) [Nisoldipine] + CCCCNC(=O)OCC#CI [3-iodo-2-propynyl butylcarbamate (IPBC)]	41.3 ± 8.3	34.71 ± 0.1
CC1(C)S[C@@H]2[C@H](NC(=O)Cc3ccccc3)C(=O)N2[C@H]1C(=O)O [Benzylpenicillin sodium] + CCCCNC(=O)OCC#CI [3-iodo-2-propynyl butylcarbamate (IPBC)]	82.1 ± 6.2	97.1 ± 6.1
